Paper PMC4336329 (PLoS ONE, 2015)
The whole screen tested about 310,000 compounds, of which about 14,000 (4.5%) showed an effect of 50% or more. The effect is printed as a negative number. The list comes from a sample in which strong results are over-represented; it also holds similar structures and randomly drawn compounds.

molecular target: human ether-à-go-go-related gene (hERG) potassium channel (human, UniProt Q12809); test: primary screen, population patch clamp on CHO cells stably expressing hERG; higher = less effect of the substance
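Note: peak tail current of the secondary pulse compared with the same well before compound.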

Sequence of human ether-à-go-go-related gene (hERG) potassium channel (Q12809 whole entry, looked up): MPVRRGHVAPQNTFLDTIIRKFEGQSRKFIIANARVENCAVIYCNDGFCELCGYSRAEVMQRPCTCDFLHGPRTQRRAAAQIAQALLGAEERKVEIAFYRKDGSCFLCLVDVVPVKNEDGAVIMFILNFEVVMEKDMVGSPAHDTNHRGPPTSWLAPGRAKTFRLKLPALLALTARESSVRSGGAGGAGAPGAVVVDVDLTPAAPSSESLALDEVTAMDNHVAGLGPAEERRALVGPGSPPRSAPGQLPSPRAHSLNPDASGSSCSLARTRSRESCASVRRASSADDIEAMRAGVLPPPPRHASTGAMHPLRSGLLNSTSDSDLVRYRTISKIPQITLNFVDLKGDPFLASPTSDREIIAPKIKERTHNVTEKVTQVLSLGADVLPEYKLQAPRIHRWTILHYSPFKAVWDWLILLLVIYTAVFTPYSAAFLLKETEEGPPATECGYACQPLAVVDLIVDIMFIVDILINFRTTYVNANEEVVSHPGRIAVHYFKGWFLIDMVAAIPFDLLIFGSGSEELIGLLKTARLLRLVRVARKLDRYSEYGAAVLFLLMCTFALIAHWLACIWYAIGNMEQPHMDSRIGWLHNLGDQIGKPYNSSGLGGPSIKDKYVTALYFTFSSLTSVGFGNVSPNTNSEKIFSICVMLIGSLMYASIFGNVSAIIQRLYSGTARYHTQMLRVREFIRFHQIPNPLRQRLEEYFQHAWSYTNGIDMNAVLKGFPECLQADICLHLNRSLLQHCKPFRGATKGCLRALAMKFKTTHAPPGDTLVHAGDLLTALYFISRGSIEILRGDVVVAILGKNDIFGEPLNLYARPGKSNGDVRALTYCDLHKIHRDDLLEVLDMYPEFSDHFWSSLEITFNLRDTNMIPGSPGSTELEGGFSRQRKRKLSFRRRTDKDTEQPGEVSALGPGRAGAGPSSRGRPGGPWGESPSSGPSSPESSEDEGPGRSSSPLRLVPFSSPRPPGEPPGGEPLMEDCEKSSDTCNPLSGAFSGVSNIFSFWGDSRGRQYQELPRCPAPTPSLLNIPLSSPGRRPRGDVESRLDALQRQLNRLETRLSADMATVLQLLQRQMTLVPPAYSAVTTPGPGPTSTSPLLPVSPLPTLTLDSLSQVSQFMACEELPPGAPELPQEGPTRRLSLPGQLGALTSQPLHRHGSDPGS

SMILES | hERG current change (%, negative = inhibition) at 10uM [%]
COc1ccc(OC)c(N(CC(=O)Nc2cccnc2)S(=O)(=O)c2ccc(OC)c(OC)c2)c1 | -17.9
CC(=O)c1ccc(N2CCN(C(=O)COc3ccc(F)cc3)CC2)c(F)c1 | -71.5
CC(=O)NCCCC(=O)NN1C(=S)N(Cc2ccccc2)C(=O)C1CC(=O)Nc1cccc(C)c1 (centres unmarked) | 8.8
Cc1nn(Cc2ccccc2)c(C)c1NC(=O)c1cccs1 | 14
CC1(C)N=C2C(=[N+]1[O-])CCC/C2=N\O | 11.6
CC(=O)c1cc(C(c2csc(C(C)=O)c2)c2csc(C(C)=O)c2)cs1 | -72.6
CCCCCc1c(O)c2ccccc2[nH]c1=O | 7.97
OCC(Br)CBr (centres unmarked) | 23
CCOc1ccccc1NC(=O)C1CCCN1C(=O)c1cccs1 (centres unmarked) | 7.83
COc1ccc(OC)c(N)c1.Cl | 20.5
CCC(C)c1ccc(NC(=O)C2CC2)cc1 (centres unmarked) | 5.22
O=C(NCCCc1ccncc1)C1CCC(=O)N(CCc2cccc(F)c2)C1 (centres unmarked) | -51.8
COc1ccc(C(=O)Oc2cccc(/C=N/NC(N)=S)c2)cc1 | 11.7
Cc1cc(C)cc(NC(=S)NC2CC3CCC(C2)N3Cc2ccco2)c1 (centres unmarked) | -71.5
CCOC(=O)Cn1c(=O)oc2cc(S(=O)(=O)N3CCc4ccccc43)ccc21 | -2.03
COc1ccc(C(=O)COC(=O)/C=C/c2ccc(S(=O)(=O)Nc3cccc(S(N)(=O)=O)c3)cc2)cc1 | 4.88
COC(=O)c1[nH]c2ccccc2c1NC(=O)C(C)N1CCOCC1 (centres unmarked) | 9.7
O=C(c1ccccc1F)N1CCN(c2ccc([N+](=O)[O-])c3cccnc23)CC1 | -65.5
O=C1c2ccccc2C(=O)C1c1ccc(Cl)cc1 | 8.89
COC(=O)c1ccc(CSc2nnc3n(Cc4ccccc4OC)c(=O)c4ccccc4n23)o1 | -19.3
CCN(CC)CCOC(=O)C1(c2ccc(OC)c(OC)c2)CCCC1.Cl | -16.9
Cc1cccc(C)c1OP(N)(=O)Oc1c(C)cccc1C | 11
COc1ccccc1-c1ccc(Nc2cccc(C(F)(F)F)c2)nn1 | 15.4

SMILES | hERG current change (%, negative = inhibition) at 10uM [%]
COc1cccc2sc(N(CCCN(C)C)C(=O)c3ccc(S(=O)(=O)N4CCc5ccccc5C4)cc3)nc12.Cl | 3.58
Cc1ccc2nc3c(cc(C(=O)NCc4ccco4)c(=N)n3C3CCCC3)c(=O)n2c1 | -75.8
Cc1ccccc1OCCCN1CCCC1 | -14.4
O=C(O)c1ccc(Nc2nc(-c3cccnc3)cs2)cc1O | 9.69
O=C(COC(=O)COc1cccc(C(F)(F)F)c1)NC(=O)NC1CCCCC1 | -1.9
N=C1/C(=C\c2ccc(-c3cccc(C(=O)O)c3)o2)C(=O)N=C2SC=C(c3ccccc3)N12 | 0.469
O=C(NCc1ccc(N2CCCC2=O)cc1)c1cccc(Cl)c1 | 1.27
Cc1cc(C)n(C(=O)CNC(=O)c2ccco2)n1 | 11.9
C/C(=N/NC(=O)c1ccco1)c1cccc(NC(=O)c2ccc(C)o2)c1 | -45.4
CC(=O)OC[C@]1(OC(C)=O)C[C@@]23CC[C@H]4[C@@](C)(CCC[C@@]4(C)C(=O)O)[C@@H]2CC[C@@H]1C3 | 4.84
Cc1ccc(CNC(=O)c2csc3c2CCCCC3)cc1 | 2.19
O=[N+]([O-])c1cccc(N(CC(O)CN2CCCC2)S(=O)(=O)c2ccccc2)c1 (centres unmarked) | -62.4
Cc1cc(C(=O)N2CCCC(CCC(=O)N3CCN(c4ccccn4)CC3)C2)c(C)o1 (centres unmarked) | -9.16
Cc1cccc(NC(=O)CN2C(=O)N/C(=C\c3ccc(N4CCOCC4)cc3)C2=O)c1 | 9.92
COc1ccc(/C=C(\NC(=O)c2ccc(OC)cc2)C(=O)N2CCCCC2)cc1 | -3.21
CC(=O)c1cccc(N(CC(=O)Nc2ccc(S(=O)(=O)N3CCOCC3)cc2)S(C)(=O)=O)c1 | 8.48
Cl.Oc1ccc(C2=CSC3=NCCN23)cc1O | -1.2
Nc1nonc1OCCN1CCN(c2ccc([N+](=O)[O-])c3cccnc23)CC1 | -71.7
O=C(O)c1ccc(NC(CSCc2ccc(F)cc2)C(=O)O)c([N+](=O)[O-])c1 (centres unmarked) | 2.41
Cc1ccc(S(=O)(=O)Cn2nnnc2C(CC(C)C)N2CCC(C(N)=O)CC2)cc1 (centres unmarked) | -12.2
CCc1cc(C(=O)c2ccc(OC)cc2)c(NC(=O)CN2CCN(C)CC2)s1 | -71.3
CSc1ccc(/C=C/C(=O)c2ccc(NC(=O)Cc3ccccc3)cc2)cc1 | -4.59
CNS(=O)(=O)c1cccc(C(=O)NCC2(N3CCOCC3)CCCCC2)c1 | 9.92

SMILES | hERG current change (%, negative = inhibition) at 10uM [%]
CCCc1nnc(NC(=O)CC(C)c2ccccc2)s1 (centres unmarked) | 2.66
O=C(CSc1nncc(=O)[nH]1)NC1CCCCC1 | 27
CCOC(=O)c1ccc(N2C(=O)CC(Nc3ccc(CCO)cc3)C2=O)cc1 (centres unmarked) | -25.5
CCc1ccccc1SCc1noc(C(=O)NCC2CCCO2)c1C(=O)O (centres unmarked) | 2.36
COc1cc(O)c(C(CCN2CCN(c3ccccc3)CC2)c2ccc3c(c2)OCO3)c(OC)c1 (centres unmarked) | -16.6
COc1cccc(CSc2nnnn2-c2ccc(O)cc2)c1 | -18.5
O=C(CCl)NNc1nc(-c2ccccc2)c2cc(Cl)ccc2n1 | 1.46
O=C(Nc1ccc(F)cc1)C(c1ccccc1)N1CCN(S(=O)(=O)c2ccccc2)CC1 (centres unmarked) | -5.63
COc1ccc(CNC(=O)C2CCN(c3nc(OC)nc(OC)n3)CC2)cc1 | -65.1
COC(=O)c1sc2nc(SCc3cccc(Cl)c3)n(N)c(=O)c2c1C | 1.39
CCOc1ccc(CCNC(=O)COC(=O)c2ccc(C)s2)cc1OCC | 14.6
CCN(CC)S(=O)(=O)c1cc(C(=O)Nc2cc(Cl)ccc2N2CCN(C)CC2)ccc1Cl | -53.5
O=C(Cc1ccc(Cl)cc1Cl)Nc1cccc(S(=O)(=O)Nc2ccccc2F)c1 | -1.71
Cc1ccc(S(=O)(=O)NCC(=O)OCc2cc(=O)oc3cc(C)ccc23)cc1 | -3.27
COC(=O)C[C@H]1c2cc(F)cc(F)c2S(=O)(=O)N1C1CCN(Cc2ccccc2)CC1 | -32
CC1(C)C(=O)N(CCN2CCC(C(=O)c3ccc(F)cc3)CC2)c2ccccc21.Cl | -70.5
c1ccc(-n2cc(CN3CCCC3)c(-c3ccc4c(c3)OCO4)n2)cc1 | -73
CCOC(=O)N1CCN(C(=O)c2ccc(SC)cc2OC)CC1 | -2.46
COc1ccccc1CNC(=O)COc1ccc2c(c1)CCC2 | -1.2
COc1ccc(Oc2coc3cc(OC(=O)N4CCOCC4)ccc3c2=O)cc1 | -25.3
O=C(O)c1ccc(NS(=O)(=O)c2cccc(C(=O)Nc3ccc([N+](=O)[O-])cc3)c2)cc1 | 18.8
CNC(=O)c1cc2cc(OC)ccc2oc1=N | 10.4
COC(=O)c1ccc(OCC(O)CNC2CCCC2)cc1.Cl (centres unmarked) | 13.3

SMILES | hERG current change (%, negative = inhibition) at 10uM [%]
CCOc1ccc(N(CC(=O)Nc2ccccc2C(=O)N2CCOCC2)S(=O)(=O)c2ccc(F)cc2)cc1 | -30.5
COC(=O)c1sccc1NC(=S)N1C(C)CCCC1C (centres unmarked) | -7.4
Cc1ccc(S(=O)(=O)N2CCC(C(=O)OCC(=O)NCCc3ccccc3)CC2)cc1C | -8.07
Nc1ccccc1C(=O)NC1CCCCNC1=O (centres unmarked) | 26.2
COc1ccc(S(=O)(=O)Cc2ccc(C(=O)N3CCN(c4ccccc4F)CC3)o2)cc1 | -52.8
Nc1nc(SCc2ccc(Cl)cc2)ns1 | -7
CCOC(=O)c1oc2cccc(O)c2c1CN1CCOCC1.Cl | -17.1
CC(C)(C)C(=O)N1c2ccccc2CCc2ccccc21 | -0.0543
Cc1ccc(NC(=O)CSCC(=O)Nc2ccccc2N2CCCC2)cc1 | -13.6
Cc1noc(NS(=O)(=O)c2ccc(N/C=C/C(=O)c3ccncc3)cc2)c1C | -13
COc1ccc(/C=C2/CCc3ccccc3C2=O)cc1CN1CCOCC1 | -59.6
COc1ccc(NC(=O)c2ccc(NCCCN3CCOCC3)c([N+](=O)[O-])c2)cc1 | -3.71
CCN(CC)CCN(CC(=O)N(C1CCCCC1)C1CCCCC1)C(=O)c1cccnc1.Cl.O | -71.9
COc1ccc(C2SCC(=O)N2CC23CC4CC(CC(C4)C2)C3)cc1 (centres unmarked) | 3.15
O=C(O)CCN=C1CCCc2ccccc2N1 | 7.26
Cc1noc(C)c1COC(=O)[C@@H](NC(=O)c1ccccc1)C(C)C | 11.5
COc1cc(OC)cc(-n2nnnc2SCC(=O)Nc2nc3c(s2)CCCC3)c1 | 7.1
CCN(CC)S(=O)(=O)c1ccc(NC(=O)Cc2cccs2)cc1 | 5.81
O=C(COc1ccccc1)Nc1ccc(Cl)cc1C(=O)c1ccccc1 | 6.83
CCn1c(SC)nnc1C1CCN(S(=O)(=O)c2ccc(OC)cc2)CC1 | -4.3
